Laboratory results as given in PubChem BioAssay (NCATS).
Results filed as inconclusive are left out. Activity calls are given as the source filed them. Unless noted, calls come from the whole dose curve; as a rule, active = well fitted curve in either direction with a large enough effect (not every such curve was filed as active); inconclusive = small, poorly fitted or top-dose-only effect, or another doubt; inactive = flat fitted curve, though single readings scatter.

What was measured:
[1] = target: Lysosomal acid glucosylceramidase (Homo sapiens) (UniProt P04062); experiment: Glucocerebrosidase-p2 (AID 348; in the data active = potency below about 10 µM; note: potency is the fitted concentration of half-maximal effect); details: purified GBA, blue fluorogenic substrate, 40 min
How it was run: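 Normal human glucocerebrosidase (0.2 nM) with blue fluorogenic substrate (80 uM final) in citrate/phosphate pH 5.9 with 10mM sodium taurocholate, 0.01% tween-20; 40 min RT, NaOH/glycine stop; fluorescence Ex 365/Em 440; AC50 from a titration from 0.6 nM upwards.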

[2] = AP1 Signaling Pathway (AID 357); details: ME-180 AP-1-bla reporter, EGF-induced, beta-lactamase ratio, 5 h; at 7.69 µM (top of the series) unless noted; note: % is set by controls: 0 for no effect and ±100 for the full control effect
How it was run: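 ME-180 cells with beta-lactamase reporter under AP-1 response element, stimulated with EC50 EGF; compounds tested in titration series, 5 h at 37 °C. CCF4 substrate added 2.5 h at room temperature; 460/530 nm emission ratio gave %activity and AC50.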

[3] = target: Cytochrome P450 1A2 (Homo sapiens) (UniProt P05177); experiment: p450-cyp1a2 (AID 410; calls by dose curve; note: potency is the fitted concentration of half-maximal effect;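 for activity change, negative = inhibition: -100% = full effect of reference inhibitor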); details: recombinant CYP1A2, luciferin-ME demethylation, luminescence; series mostly up to 57 µM
How it was run: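 Read-out is luminescence from luciferin produced by CYP1A2 demethylation of Luciferin-ME (100uM, at Km). Detection reagent stopped the 60 min NADPH-dependent reaction; signals were normalized to 57 uM furafylline.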

[4] = NFAT Signaling Pathway (AID 444); details: Jurkat NFAT-bla M1, carbachol, beta-lactamase ratio, 5 h; at 7.69 µM (top of the series) unless noted;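 note: carbachol stimulus at about its EC50 of 1 µM final; % is set by controls: 0 for no effect and ±100 for the full control effect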
How it was run: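 Read-out: CCF4 FRET ratio (460 nm/530 nm) after 1 h RT dye loading, used for %activity and AC50 from titration series. Cells: Jurkat NFAT-β-lactamase/M1 line, treated with compound plus 1 uM carbachol for 5 h, 37 °C.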

[5] = Stat Signaling Pathway (AID 446); details: ME-180 (cervical carcinoma) SIE beta-lactamase reporter, IL-6 stimulated, 5 h; at 7.69 µM (top of the series) unless noted;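 note: ME-180 cervical cancer cells given 40 pM IL-6 alongside compound; SIE-controlled beta-lactamase reporter measured as 460/530 nm FRET emission ratio; % is set by controls: 0 for no effect and ±100 for the full control effect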
How it was run: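 FRET read-out (405 nm excitation, 460/530 nm emission) of a beta-lactamase reporter under a STAT-inducible element in ME-180 cervical carcinoma cells. Cells with compound receive 40 pM IL-6 for 5 h. Values are normalised to AC90 stimulation and AC90 JAK-inhibitor controls.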

[6] = target: Mitogen-activated protein kinase 10 (Mus musculus) (UniProt Q61831); experiment: JNK3 AlphaScreen Assay (AID 530); details: JNK3 lysate, c-Jun phosphorylation; series mostly up to 57.1 µM;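 note: kinase came from lysate of stimulated human HepG2 cells; signal reports phosphorylation of biotinylated GST-cJun 1-79 at Ser73 with 10 µM ATP; % is set by controls: 0 for no effect and ±100 for the full control effect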
How it was run: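 Kinase buffer: 20 mM Tris-HCl pH 7.6, 10 mM MgCl2, 1 mM DTT, 0.1 mM Na3VO4, 0.01% Tween-20; ATP 10 uM. Substrate biotin-GST-cJun(1-79), enzyme from activated HepG2 lysates. Detection by Ser73 phospho-antibody AlphaScreen.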

[7] = target: Cytochrome P450 3A4 (Homo sapiens) (UniProt P08684); experiment: qHTS Assay for Activators of Cytochrome P450 3A4 (AID 885; active = well fitted curve in the direction sought with a large enough effect; an effect the other way counts as inactive or inconclusive; note: nearly all actives have a fitted effect of over 65% in size); details: recombinant CYP3A4, Luciferin-PPXE luminescence, 60 min; series mostly up to 57.1 µM
How it was run: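 Luminescent readout of luciferin formed from 25 uM Luciferin-PPXE (KM level) by 20 nM CYP3A4 in 200 mM KPO4, with 60 min NADPH-driven reaction at room temperature after 10 min compound exposure. Ketoconazole (57 uM) defined 100% inhibition.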

[8] = qHTS Assay for Lipid Storage Modulators (AID 1519; calls by dose curve); details: Drosophila S3 cells, BODIPY lipid droplet/cell ratio, laser cytometry, cells loaded with oleic acid; for activity change, negative = inhibition: at 57.5 µM (top of the series)
How it was run: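 Cells seeded at 5,000 per well were treated with compounds over a concentration series and loaded with oleic acid (400 uM, as added). Lipid droplet fluorescence (488 nm excitation, 500-530 nm channel) was read by laser-scanning cytometry and normalized to 20 uM Triacsin C.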

[9] = target: Glucocorticoid receptor (Homo sapiens) (UniProt P04150); experiment: GR-EFC Redistribution (AID 451; calls by dose curve; note: potency is the fitted concentration of half-maximal effect); details: CHO-K1 GR-EFC translocation, beta-gal luminescence, 2 h
How it was run: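 Translocation of GR-ED fusion to nuclear EA restores b-gal, read by luminescence after 1 h room-temperature detection. Engineered CHO-K1 biosensor cells, 1,000/well, exposed 2 h at 37 C to titrations up to 46 uM final.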

[10] = target: 3',5'-cyclic-AMP phosphodiesterase 4B (Homo sapiens) (UniProt Q07343); experiment: qHTS Assay for Inhibitors of PDE-IV (AID 607; active = well fitted activation curve with a large enough effect in the main read-out, with a control signal flat, not every such curve was filed as active; note: % of control where 0% means no effect); details: HEK293 ACTOne CNG channel cells, membrane potential fluorescence; series mostly up to 22.9 µM
How it was run: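 Cell-based read-out of cAMP via a modified cyclic nucleotide-gated channel and membrane potential dye (535/590 nm) in HEK293 cells expressing PDE4 endogenously. Compounds tested up to 22.9 uM final; 100 uM RO 20-1724 reference.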

[11] = target: Glucocorticoid receptor (Homo sapiens) (UniProt P04150); experiment: GR-GFP Redistribution (AID 450;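 active = compounds whose dose series gives a full or clear partial fitted curve of increased nuclear translocation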; note: potency is the fitted concentration of half-maximal effect); details: U2OS GR-GFP nuclear translocation, laser cytometry, 2 h
[12] = Confirmation and Secondary Assay for Modulators of Hemoglobin Beta Chain Splicing at IVS2 654 locus (AID 910; active = well fitted curve in the direction sought with a large enough effect; an effect the other way counts as inactive or inconclusive;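 note: HeLa cells stably carrying EGFP split by mutant beta-globin IVS2-654 intron; per-well total GFP intensity by laser scanning cytometry after 2-day treatment; % of control where 0% means no effect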); details: HeLa EGFP-654 splicing reporter, GFP fluorescence, 48 h; series mostly up to 38.3 µM
How it was run: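 Readout: per-well total peak green fluorescence (488 nm ex, 500–520 nm em) from objects 5–250 µm, reflecting correct splicing of an EGFP-654 reporter. Compounds were applied for 2 days at 37 °C to overnight-plated HeLa EGFP-654 cells; controls were DMSO and 500 nM IVS2-654 PNA.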

[13] = Confirmation and Secondary Assay for Modulators of Hemoglobin Beta Chain Splicing at IVS2 705 locus (AID 930; active = well fitted curve in the direction sought with a large enough effect; an effect the other way counts as inactive or inconclusive;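 note: HeLa cells stably expressing the EGFP-705 splicing reporter; % of control where 0% means no effect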); details: HeLa EGFP-705 splicing reporter, GFP fluorescence, 48 h; series mostly up to 38.3 µM
How it was run: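 Restored EGFP fluorescence after 2-day compound exposure reports splicing correction in IVS2-705 EGFP reporter HeLa cells; positive control was 500 nM splice-blocking PNA oligo. Signal measured as well total peak GFP intensity (488 nm excitation).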

[14] = target: Ubiquitin carboxyl-terminal hydrolase 1 (Homo sapiens) (UniProt O94782); experiment: Inhibitors of USP1/UAF1: Pilot qHTS (AID 504865; active = well fitted curve in the direction sought with a large enough effect; an effect the other way counts as inactive or inconclusive;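 note: rhodamine fluorescence freed from ubiquitin-rhodamine substrate followed over time; top concentration of the series differs between compounds; % is set by controls: 0 for no effect and ±100 for the full control effect; nearly all actives have a fitted effect of over 35% in size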); details: purified USP1/UAF1, Ub-rhodamine cleavage fluorescence; series mostly up to 54.9 µM
How it was run: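 USP1/UAF1 complex at 1 nM preincubated 15 min at room temperature with compound, then Ub-Rho substrate added at 150 nM final. Fluorescence (480/540 nm) read kinetically in 50 mM HEPES pH 7.8, 0.5 mM EDTA, 1 mM TCEP, 0.1 mg/ml BSA, 0.01% Tween-20.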

[15] = target: Cytochrome P450 3A4 (Homo sapiens) (UniProt P08684); experiment: qHTS Assay for Inhibitors and Substrates of Cytochrome P450 3A4 (AID 884; active = well fitted curve in the direction sought with a large enough effect; an effect the other way counts as inactive or inconclusive; note: potency is the fitted concentration of half-maximal effect; nearly all actives have a fitted effect of over 50% in size); details: recombinant CYP3A4, Luciferin-PPXE luminescence; series mostly up to 57.1 µM
How it was run: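 Luminescent readout of luciferin produced by CYP3A4 (20 nM) dealkylation of Luciferin-PPXE, 25 uM (its KM). NADPH-driven reaction ran 60 min at RT after 10 min compound preincubation; data scaled to 57 uM ketoconazole as 100% inhibition.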

[16] = measured here: cell count channel max response
[17] = measured here: lipid channel max response

Sequence of Cytochrome P450 1A2 (Homo sapiens) (P05177 whole entry, looked up): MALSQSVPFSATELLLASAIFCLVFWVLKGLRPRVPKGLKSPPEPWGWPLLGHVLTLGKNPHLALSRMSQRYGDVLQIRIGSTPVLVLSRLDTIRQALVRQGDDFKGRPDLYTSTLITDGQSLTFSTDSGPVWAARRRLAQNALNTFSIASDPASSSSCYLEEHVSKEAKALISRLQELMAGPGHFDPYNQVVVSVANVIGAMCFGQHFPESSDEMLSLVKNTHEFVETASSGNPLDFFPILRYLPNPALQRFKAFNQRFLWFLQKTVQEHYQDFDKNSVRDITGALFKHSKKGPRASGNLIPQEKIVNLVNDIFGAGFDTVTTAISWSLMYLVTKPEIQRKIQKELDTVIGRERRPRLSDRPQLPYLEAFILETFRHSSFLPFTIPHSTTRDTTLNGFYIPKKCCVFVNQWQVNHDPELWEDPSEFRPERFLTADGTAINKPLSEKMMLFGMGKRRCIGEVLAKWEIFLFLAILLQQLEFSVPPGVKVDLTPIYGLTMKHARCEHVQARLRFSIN
Sequence of Cytochrome P450 3A4 (Homo sapiens) (P08684 whole entry, looked up): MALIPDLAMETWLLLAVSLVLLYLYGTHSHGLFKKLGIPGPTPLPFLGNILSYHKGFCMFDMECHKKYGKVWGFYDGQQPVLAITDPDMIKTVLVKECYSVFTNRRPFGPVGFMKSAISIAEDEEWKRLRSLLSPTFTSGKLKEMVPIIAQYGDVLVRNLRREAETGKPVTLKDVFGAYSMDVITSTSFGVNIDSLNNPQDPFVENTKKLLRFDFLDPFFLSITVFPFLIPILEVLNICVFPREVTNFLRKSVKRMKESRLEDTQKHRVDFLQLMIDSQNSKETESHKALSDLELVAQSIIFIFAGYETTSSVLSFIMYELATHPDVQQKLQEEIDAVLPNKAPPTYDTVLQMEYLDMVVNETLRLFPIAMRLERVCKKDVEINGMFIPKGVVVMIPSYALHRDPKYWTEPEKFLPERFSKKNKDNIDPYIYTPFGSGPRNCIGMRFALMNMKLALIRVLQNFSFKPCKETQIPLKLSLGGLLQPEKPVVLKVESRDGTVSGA
Sequence of Glucocorticoid receptor (Homo sapiens) (P04150 whole entry, looked up, the tested form may be a part): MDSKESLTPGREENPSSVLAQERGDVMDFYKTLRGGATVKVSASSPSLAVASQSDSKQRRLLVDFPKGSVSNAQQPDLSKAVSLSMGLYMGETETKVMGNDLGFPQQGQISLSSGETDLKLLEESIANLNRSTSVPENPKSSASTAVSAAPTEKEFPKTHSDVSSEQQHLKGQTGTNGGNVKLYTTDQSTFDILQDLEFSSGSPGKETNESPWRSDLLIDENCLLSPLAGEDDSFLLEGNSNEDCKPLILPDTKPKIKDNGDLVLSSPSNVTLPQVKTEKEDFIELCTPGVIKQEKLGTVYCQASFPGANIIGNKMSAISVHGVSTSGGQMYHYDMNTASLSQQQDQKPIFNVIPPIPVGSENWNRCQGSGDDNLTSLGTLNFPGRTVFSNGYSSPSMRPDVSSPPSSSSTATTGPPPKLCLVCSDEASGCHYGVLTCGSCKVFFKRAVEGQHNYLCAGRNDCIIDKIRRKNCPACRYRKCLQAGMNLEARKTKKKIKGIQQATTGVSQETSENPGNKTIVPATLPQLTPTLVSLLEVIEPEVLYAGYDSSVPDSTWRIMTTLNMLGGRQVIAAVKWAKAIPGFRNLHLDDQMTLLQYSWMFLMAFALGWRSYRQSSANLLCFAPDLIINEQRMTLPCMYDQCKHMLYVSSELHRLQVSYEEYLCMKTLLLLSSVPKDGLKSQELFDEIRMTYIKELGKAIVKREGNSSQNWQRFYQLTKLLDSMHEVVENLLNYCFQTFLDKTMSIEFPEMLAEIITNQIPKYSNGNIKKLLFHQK
Sequence of Lysosomal acid glucosylceramidase (Homo sapiens) (P04062 whole entry, looked up): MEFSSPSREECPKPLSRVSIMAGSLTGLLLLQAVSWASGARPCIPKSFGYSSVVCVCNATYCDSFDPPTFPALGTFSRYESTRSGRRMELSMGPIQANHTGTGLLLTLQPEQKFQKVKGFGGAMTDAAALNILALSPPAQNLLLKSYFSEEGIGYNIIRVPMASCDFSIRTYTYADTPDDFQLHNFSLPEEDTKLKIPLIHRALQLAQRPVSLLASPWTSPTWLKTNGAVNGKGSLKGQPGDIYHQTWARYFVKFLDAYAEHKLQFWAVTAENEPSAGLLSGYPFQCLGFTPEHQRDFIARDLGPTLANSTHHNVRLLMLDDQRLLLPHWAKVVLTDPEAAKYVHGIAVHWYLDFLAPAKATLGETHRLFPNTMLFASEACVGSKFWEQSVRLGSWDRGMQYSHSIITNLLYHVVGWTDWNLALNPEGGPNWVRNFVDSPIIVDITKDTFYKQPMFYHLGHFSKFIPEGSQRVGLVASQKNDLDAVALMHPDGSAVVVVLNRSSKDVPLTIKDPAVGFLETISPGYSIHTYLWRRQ
Sequence of 3',5'-cyclic-AMP phosphodiesterase 4B (Homo sapiens) (Q07343 whole entry, looked up): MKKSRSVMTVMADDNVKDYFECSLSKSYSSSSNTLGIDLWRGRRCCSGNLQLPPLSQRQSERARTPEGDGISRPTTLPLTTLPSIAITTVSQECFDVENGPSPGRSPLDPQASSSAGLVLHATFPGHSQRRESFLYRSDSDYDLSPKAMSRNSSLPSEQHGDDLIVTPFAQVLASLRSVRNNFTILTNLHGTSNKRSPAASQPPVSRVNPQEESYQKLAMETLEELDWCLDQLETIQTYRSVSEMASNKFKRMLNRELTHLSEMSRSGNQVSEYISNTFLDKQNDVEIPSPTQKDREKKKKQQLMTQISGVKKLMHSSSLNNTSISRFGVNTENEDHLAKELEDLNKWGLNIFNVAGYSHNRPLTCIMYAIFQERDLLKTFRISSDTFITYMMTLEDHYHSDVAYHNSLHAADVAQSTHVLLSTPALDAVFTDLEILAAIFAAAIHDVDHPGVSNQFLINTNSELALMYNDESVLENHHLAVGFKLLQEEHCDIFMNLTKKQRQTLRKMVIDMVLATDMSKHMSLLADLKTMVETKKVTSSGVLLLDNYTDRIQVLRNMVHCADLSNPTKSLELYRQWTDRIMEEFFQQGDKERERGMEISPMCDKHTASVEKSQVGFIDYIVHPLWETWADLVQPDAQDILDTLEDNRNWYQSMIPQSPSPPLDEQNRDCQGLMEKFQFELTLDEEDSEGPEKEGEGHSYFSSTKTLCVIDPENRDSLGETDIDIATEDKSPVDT
Sequence of Ubiquitin carboxyl-terminal hydrolase 1 (Homo sapiens) (O94782 whole entry, looked up): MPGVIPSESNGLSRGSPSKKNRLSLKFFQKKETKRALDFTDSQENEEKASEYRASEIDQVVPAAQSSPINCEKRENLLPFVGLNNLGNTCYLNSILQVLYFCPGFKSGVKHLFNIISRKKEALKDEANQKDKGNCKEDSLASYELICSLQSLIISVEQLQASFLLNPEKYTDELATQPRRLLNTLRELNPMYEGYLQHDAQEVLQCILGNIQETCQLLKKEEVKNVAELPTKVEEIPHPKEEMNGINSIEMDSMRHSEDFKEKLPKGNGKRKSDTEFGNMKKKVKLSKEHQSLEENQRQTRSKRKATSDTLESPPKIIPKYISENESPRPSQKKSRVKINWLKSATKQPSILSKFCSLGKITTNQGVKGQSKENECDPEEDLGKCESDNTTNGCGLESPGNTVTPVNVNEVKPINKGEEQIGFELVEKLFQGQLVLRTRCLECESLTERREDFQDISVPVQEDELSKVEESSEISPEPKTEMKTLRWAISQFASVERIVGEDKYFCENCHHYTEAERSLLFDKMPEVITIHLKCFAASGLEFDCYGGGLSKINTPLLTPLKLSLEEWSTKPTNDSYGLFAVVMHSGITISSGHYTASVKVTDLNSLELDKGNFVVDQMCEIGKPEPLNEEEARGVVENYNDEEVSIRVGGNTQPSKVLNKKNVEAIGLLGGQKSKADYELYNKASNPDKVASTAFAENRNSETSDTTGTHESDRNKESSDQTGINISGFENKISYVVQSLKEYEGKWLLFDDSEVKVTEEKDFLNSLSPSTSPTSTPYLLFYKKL

SMILES | Potency [1] | activity change, negative = inhibition [2] | Potency [3] | activity change, negative = inhibition [4] | activity, negative = inhibition [5] | Potency [6] | Potency [7] | activity change, negative = inhibition [8] | max response [8, 16] [%] | max response [8, 17] [%] | Potency [9] | Potency [10] | Potency [11] | Potency [12] | outcome [13] | Potency [14] | Potency [15]
O=C(Nc1cccc(F)c1)N1CCCC2(CCN(C(=O)c3cc(C(F)(F)F)cc(C(F)(F)F)c3)CC2)C1 | > 11.4 µM (inactive) | -25.5% (inactive) | 12.6 µM (active) | 23.3% (inactive) | -17.6% (inactive) | inactive | inactive | 0.997% (inactive) | 12.9 | 17.1 |  |  |  |  |  |  | 
COc1ccc(NC(=O)N2CCCC3(CCN(C(=O)c4cc(C(F)(F)F)cc(C(F)(F)F)c4)CC3)C2)cc1 | > 11.4 µM (inactive) | -9.5% (inactive) | inactive | 12.1% (inactive) | -15.1% (inactive) | inactive | inactive | 6.29% (inactive) | 9.63 | 18.5 | > 46 µM (inactive) | inactive |  |  |  |  | 
CN(C)C(=O)c1ccc(-c2ccc3ncnc(NCc4cccnc4)c3c2)cc1 | > 11.4 µM (inactive) | -3.5% (inactive) |  | 14% (inactive) | -1.99% (inactive) | inactive |  | 8.52% (inactive) | 9.7 | 16.7 | > 46 µM (inactive) | inactive | > 46 µM (inactive) | inactive | inactive | inactive | 
COc1ccc(C(=O)N2CCC3(CCCN(C(=O)Nc4cccc(C#N)c4)C3)CC2)cc1 | > 11.4 µM (inactive) | -23.2% (inactive) | 15.8 µM (active) | -8.43% (inactive) | 8.74% (inactive) | inactive | inactive | 3.86% (inactive) | 0.951 | 7.45 | > 46 µM (inactive) |  |  |  |  |  | 6.31 µM (active)
CS(=O)(=O)Nc1cccc(-c2nc(N3CCNCC3)c3ccccc3n2)c1 | > 11.4 µM (inactive) | 5.71% (inactive) | 20 µM (active) |  | 2.63% (inactive) | inactive |  | 5.5% (inactive) | 12.3 | 18.5 | > 46 µM (inactive) | inactive | > 46 µM (inactive) | inactive | inactive | inactive | 
COc1ccccc1CN1CCC2(CC1)CCN(S(=O)(=O)c1ccccc1)CC2 | > 11.4 µM (inactive) | -0.16% (inactive) | inactive |  | 5.45% (inactive) | inactive |  | 0.93% (inactive) | 19 | 23.6 | > 46 µM (inactive) | inactive |  |  |  |  | 
FC(F)(F)c1cc(CN2CCC3(CCNCC3)CC2)cc(C(F)(F)F)c1 | > 11.4 µM (inactive) | 3.22% (inactive) | inactive | 9.54% (inactive) | 1.83% (inactive) |  | inactive | -1.92% (inactive) | -8.05 | -9.72 | > 46 µM (inactive) | inactive |  |  |  |  | 
COc1ccccc1CN1CC[C@@]2(CCCN(S(=O)(=O)c3ccccc3)C2)C1 | > 11.4 µM (inactive) | 7.37% (inactive) | 25.1 µM (active) |  | 8.35% (inactive) | inactive | inactive | 6.22% (inactive) | 0.611 | 10.2 | > 46 µM (inactive) | inactive |  |  |  |  | 
